Measured values: PubChem BioAssay (EPA / NIEHS)
Records with an inconclusive call do not appear. Calls of active or inactive are those of the source. How the source made its calls, unless noted: active means hit-call score of the fitted dose curve at least 0.9, where 1 is the maximum; inactive means score below 0.9.

What was measured:
[1] = read-out: Interferon-inducible T-cell alpha chemoattractant (ITAC), CXCL11 (gene 6373); assay: BSK_hDFCGF_ITAC: BioMAP Diversity Plus: hDFCGF Assay for Interferon-inducible T-cell alpha chemoattractant (ITAC) Biomarker Activity (AID 2284251); details: primary human foreskin fibroblasts
Method in brief: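 ELISA readout of I-TAC after 24 h chemical exposure; human dermal foreskin fibroblast primary cells. Positive-direction fitting vs DMSO baseline. Parallel SRB total-protein staining (0.1% SRB after 10% TCA fixation, 560 nm) flags cytotoxicity.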

[2] = read-out: Plasminogen activator inhibitor-1 (PAI1), SERPINE1 (gene 5054); assay: BSK_KF3CT_PAI1: BioMAP Diversity Plus: KF3CT Assay for Plasminogen activator inhibitor-1 (PAI1) Biomarker Activity (AID 2284252); details: primary human keratinocytes with fibroblasts
Method in brief: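 Signal is PAI-1 detected by ELISA in a human skin-derived keratinocyte/fibroblast co-culture, 24 h after dosing; DMSO served as negative control and baseline.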

[3] = read-out: Interleukin-8 (IL8), CXCL8 (gene 3576); assay: BSK_KF3CT_IL8: BioMAP Diversity Plus: KF3CT Assay for Interleukin-8 (IL8) Biomarker Activity (AID 2284254); details: primary human keratinocytes with fibroblasts
Method in brief: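 Using parallel SRB-stained cultures to flag overt toxicity, the study quantified IL-8 by ELISA in human keratinocyte–foreskin fibroblast co-cultures 24 h after dosing, with DMSO as negative control and baseline.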

[4] = read-out: Intercellular Adhesion Molecule 1 (ICAM1), ICAM1 (gene 3383); assay: BSK_BE3C_ICAM1: BioMAP Diversity Plus: BE3C Assay for Intercellular Adhesion Molecule 1 (ICAM1) Biomarker Activity (AID 2284278); details: primary human bronchial epithelial cells;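 further: cell-surface ICAM-1 protein level quantified by ELISA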
Method in brief: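 Measured by ELISA: ICAM-1 expressed by primary human bronchial epithelial cells 24 h after compound treatment, with upward-direction fitting versus DMSO vehicle.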

[5] = read-out: Interferon-inducible T-cell alpha chemoattractant (ITAC), CXCL11 (gene 6373); assay: BSK_BE3C_ITAC: BioMAP Diversity Plus: BE3C Assay for Interferon-inducible T-cell alpha chemoattractant (ITAC) Biomarker Activity (AID 2284279); details: primary human bronchial epithelial cells
Method in brief: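 ELISA read-out of I-TAC after 24 h chemical dosing of human lung primary bronchial epithelial cells; gain-of-signal fit vs DMSO baseline. Parallel SRB total-protein staining (0.1% SRB, 10% TCA fixation, 560 nm) assessed cytotoxicity.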

[6] = read-out: Interleukin-8 (IL8), CXCL8 (gene 3576); assay: BSK_BE3C_IL8: BioMAP Diversity Plus: BE3C Assay for Interleukin-8 (IL8) Biomarker Activity (AID 2284280); details: primary human bronchial epithelial cells
Method in brief: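 ELISA read-out of IL-8 in human lung bronchial epithelial primary cell cultures, 24 h post-dosing; endpoint analysed as signal increase relative to DMSO baseline.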

[7] = read-out: Epidermal growth factor receptor (EGFR), EGFR (gene 1956); assay: BSK_BE3C_EGFR: BioMAP Diversity Plus: BE3C Assay for Epidermal growth factor receptor (EGFR) Biomarker Activity (AID 2284281); details: primary human bronchial epithelial cells
Method in brief: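 Primary human lung bronchial epithelial cells; compound, 24 h; EGFR measured by ELISA; positive-direction fit vs DMSO baseline.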

[8] = read-out: KRT18 (gene 3875); assay: BSK_BE3C_Keratin818: BioMAP Diversity Plus: BE3C Assay for Keratin 818 Biomarker Activity (AID 2284282); details: primary human bronchial epithelial cells
Method in brief: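 BE3C: human bronchial epithelial primary cells, 24 h exposure, Keratin 8/18 ELISA; DMSO = negative control/baseline; cytotoxicity by parallel SRB stain (0.1% SRB after 10% TCA fixation, 560 nm).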

[9] = read-out: Matrix Metallopeptidase 9 (MMP9), MMP9 (gene 4318); assay: BSK_BE3C_MMP9: BioMAP Diversity Plus: BE3C Assay for Matrix Metallopeptidase 9 (MMP9) Biomarker Activity (AID 2284283); details: primary human bronchial epithelial cells
Method in brief: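 Endpoint is the ELISA MMP-9 signal in human primary bronchial epithelial cultures taken 24 h after chemical dosing. DMSO serves as negative control and baseline, with gain-of-signal fitting.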

[10] = read-out: Plasminogen activator inhibitor-1 (PAI1), SERPINE1 (gene 5054); assay: BSK_CASM3C_PAI1: BioMAP Diversity Plus: CASM3C Assay for Plasminogen activator inhibitor-1 (PAI1) Biomarker Activity (AID 2284284); details: primary human coronary artery smooth muscle cells;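 further: PAI-1 protein level measured by ELISA 24 h after dosing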
[11] = read-out: Monocyte Chemoattractant Protein-1 (MCP1), CCL2 (gene 6347); assay: BSK_hDFCGF_MCP1: BioMAP Diversity Plus: hDFCGF Assay for Monocyte Chemoattractant Protein-1 (MCP1) Biomarker Activity (AID 2284285); details: primary human foreskin fibroblasts
Method in brief: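 Human foreskin fibroblasts (hDFCGF system) were exposed to compound and secreted MCP-1 was measured by ELISA after 24 hours. Activity was fitted relative to DMSO. Cytotoxicity was checked by SRB total-protein staining in parallel cultures.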

[12] = read-out: Intercellular Adhesion Molecule 1 (ICAM1), ICAM1 (gene 3383); assay: BSK_hDFCGF_ICAM1: BioMAP Diversity Plus: hDFCGF Assay for Intercellular Adhesion Molecule 1 (ICAM1) Biomarker Activity (AID 2284287); details: primary human foreskin fibroblasts
Method in brief: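 Primary human foreskin fibroblasts (hDFCGF system) dosed with chemical; ICAM-1 quantified by ELISA at 24 h relative to DMSO. Parallel SRB total-protein staining to assess overt cytotoxicity.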

[13] = read-out: TIMP metallopeptidase inhibitor 2 (TIMP2), TIMP2 (gene 7077); assay: BSK_hDFCGF_TIMP2: BioMAP Diversity Plus: hDFCGF Assay for TIMP metallopeptidase inhibitor 2 (TIMP2) Biomarker Activity (AID 2284289); details: primary human foreskin fibroblasts
Method in brief: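 Primary human foreskin fibroblasts in the hDFCGF system, dosed for 24 h; TIMP-2 level measured by ELISA, fitted in the positive direction against DMSO; cytotoxicity checked in parallel by sulforhodamine B total protein staining.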

[14] = read-out: Thrombomodulin, THBD (gene 7056); assay: BSK_LPS_Thrombomodulin: BioMAP Diversity Plus: LPS Assay for Thrombomodulin Biomarker Activity (AID 2284296); details: primary human HUVEC with PBMC
Method in brief: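 Human umbilical vein endothelial cells co-cultured with PBMC and stimulated with LPS; cell-surface thrombomodulin measured by ELISA 24 hours after compound. Gain or loss versus DMSO; cytotoxicity checked by SRB staining in parallel cultures.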

[15] = read-out: CD69, CD69 (gene 969); assay: BSK_LPS_CD69: BioMAP Diversity Plus: LPS Assay for CD69 Biomarker Activity (AID 2284303); details: primary human HUVEC with PBMC
Method in brief: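 Human umbilical vein endothelial cells co-cultured with PBMC under LPS stimulation, chemical exposure 24 h; cell-surface CD69 measured by ELISA and fitted in the positive direction versus DMSO.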

[16] = target: Serine/threonine-protein phosphatase PP1-alpha catalytic subunit (Homo sapiens) (UniProt P62136); assay: NVS_ENZ_hPPP1CA: NovaScreen (NVS) Enzymatic Assay for human Protein Phosphatase 1 Aatalytic subunit Alpha (PPP1CA) (AID 2283200; active means hit-call score of the fitted dose curve at least 0.9, where 1 is the maximum)
Chain of Serine/threonine-protein phosphatase PP1-alpha catalytic subunit (Homo sapiens) (P62136 whole entry, looked up): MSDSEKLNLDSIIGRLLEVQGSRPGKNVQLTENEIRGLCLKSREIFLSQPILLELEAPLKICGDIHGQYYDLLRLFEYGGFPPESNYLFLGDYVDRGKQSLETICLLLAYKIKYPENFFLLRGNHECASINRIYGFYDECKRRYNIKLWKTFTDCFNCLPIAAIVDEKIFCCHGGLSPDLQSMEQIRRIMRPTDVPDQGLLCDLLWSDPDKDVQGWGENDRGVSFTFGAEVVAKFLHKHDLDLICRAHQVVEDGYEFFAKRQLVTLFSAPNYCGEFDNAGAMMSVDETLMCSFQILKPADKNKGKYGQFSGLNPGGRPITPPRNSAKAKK
Method in brief: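 Recombinant enzyme activity read by fluorescence with electrophoretic mobility shift separating substrate from product, 1.33 h after dosing; loss of signal vs DMSO baseline. Primary screen in duplicate at 25 uM; actives retested in concentration-response up to 50 uM.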

[17] = target: human Protein Tyrosine Phosphatase Non-receptor Type 4 (PTPN4), PTPN4 (gene 5775) (UniProt P29074); assay: NVS_ENZ_hPTPN4: NovaScreen (NVS) Enzymatic Assay for human Protein Tyrosine Phosphatase Non-receptor Type 4 (PTPN4) (AID 2283208; active means hit-call score of the fitted dose curve at least 0.9, where 1 is the maximum)
Chain of human Protein Tyrosine Phosphatase Non-receptor Type 4 (PTPN4), PTPN4 (gene 5775) (P29074 whole entry, looked up): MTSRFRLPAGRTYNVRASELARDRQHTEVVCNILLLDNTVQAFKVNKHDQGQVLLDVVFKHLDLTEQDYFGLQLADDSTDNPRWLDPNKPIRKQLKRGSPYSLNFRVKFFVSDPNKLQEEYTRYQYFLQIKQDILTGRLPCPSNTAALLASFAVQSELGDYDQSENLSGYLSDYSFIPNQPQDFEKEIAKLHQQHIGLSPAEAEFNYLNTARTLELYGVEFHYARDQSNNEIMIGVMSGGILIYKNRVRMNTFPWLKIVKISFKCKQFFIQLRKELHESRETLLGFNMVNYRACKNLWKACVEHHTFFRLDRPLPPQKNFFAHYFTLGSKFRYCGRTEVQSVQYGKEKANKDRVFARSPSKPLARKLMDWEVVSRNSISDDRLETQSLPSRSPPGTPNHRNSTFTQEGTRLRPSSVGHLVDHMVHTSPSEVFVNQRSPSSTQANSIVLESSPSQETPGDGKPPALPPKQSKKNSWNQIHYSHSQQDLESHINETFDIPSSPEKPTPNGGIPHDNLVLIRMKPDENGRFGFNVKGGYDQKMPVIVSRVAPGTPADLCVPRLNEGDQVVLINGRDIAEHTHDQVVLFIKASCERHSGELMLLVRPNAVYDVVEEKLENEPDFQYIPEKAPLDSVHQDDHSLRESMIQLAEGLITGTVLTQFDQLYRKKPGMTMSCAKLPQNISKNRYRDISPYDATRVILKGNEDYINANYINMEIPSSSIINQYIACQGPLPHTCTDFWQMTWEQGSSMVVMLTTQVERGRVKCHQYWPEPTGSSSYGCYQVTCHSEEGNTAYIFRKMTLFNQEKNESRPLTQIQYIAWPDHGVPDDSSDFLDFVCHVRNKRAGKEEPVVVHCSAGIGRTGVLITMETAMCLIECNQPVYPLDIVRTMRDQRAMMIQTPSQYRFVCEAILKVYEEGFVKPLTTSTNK
Method in brief: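 Cell-free assay of PTPN4 expressed in Sf9 cells, using a fluorescent substrate with product separated by mobility shift; read 1.33 h after dosing. Single-point screen at 25 uM, then concentration-response up to 50 uM. Loss of signal relative to DMSO.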

[18] = target: human Thyroid Receptor Alpha (TRa), THRA (gene 7067) (UniProt P10827); assay: NVS_NR_hTRa_Antagonist: NovaScreen (NVS) Nuclear Receptor Binding Assay for human Thyroid Receptor Alpha Antagonism (TRa) (AID 2283362; active means hit-call score of the fitted dose curve at least 0.9, where 1 is the maximum;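 further: activity is loss of signal relative to DMSO baseline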)
Chain of human Thyroid Receptor Alpha (TRa), THRA (gene 7067) (P10827 whole entry, looked up): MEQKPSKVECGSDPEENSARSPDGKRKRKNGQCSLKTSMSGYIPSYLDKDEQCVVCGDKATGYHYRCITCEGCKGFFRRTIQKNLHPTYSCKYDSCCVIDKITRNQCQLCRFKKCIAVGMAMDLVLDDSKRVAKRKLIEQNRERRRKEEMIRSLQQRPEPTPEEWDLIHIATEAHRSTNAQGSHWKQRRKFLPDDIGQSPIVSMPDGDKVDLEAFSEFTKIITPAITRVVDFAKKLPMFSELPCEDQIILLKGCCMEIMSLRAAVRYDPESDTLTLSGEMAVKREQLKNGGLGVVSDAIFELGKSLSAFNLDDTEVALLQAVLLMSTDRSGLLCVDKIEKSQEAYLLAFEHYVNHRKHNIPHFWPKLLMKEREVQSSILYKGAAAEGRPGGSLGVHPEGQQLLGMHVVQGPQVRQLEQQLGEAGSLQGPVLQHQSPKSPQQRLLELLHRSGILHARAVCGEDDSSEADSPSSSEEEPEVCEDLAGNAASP
Method in brief: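 In this biochemical format, receptor protein is dosed with chemical and read after 1 hour via AlphaLISA. Decreases from the DMSO baseline indicate antagonist activity; screening used 25 uM in duplicate before concentration-response confirmation.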

[19] = read-out: Cyclin D2 (CCND2), CCND2 (gene 894); assay: LTEA_HepaRG_CCND2: Life Technologies and Expression Analysis (LTEA) Assay for Cyclin D2 (CCND2) using HepaRG (AID 2283449); details: mRNA level, 48 h; actives raise or lower the signal;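 further: CCND2 transcript measured by TaqMan qRT-PCR and normalised to three housekeeping genes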
Method in brief: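 Differentiated human HepaRG cells were exposed for 48 h in serum-free induction medium to eight half-log concentrations topping at 100 uM (0.5% DMSO vehicle). CCND2 mRNA was quantified by TaqMan qRT-PCR, normalised to ACTB, GAPDH and POLR2A, and fitted bidirectionally against DMSO.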

[20] = Tanguay_ZF_120hpf_PIG_legacy: (Legacy) Oregon State University Tanguay Lab 120 Hour Post-fertilization zebrafish Assay for Pigmentation Malformation (AID 2283650; active means hit-call score of the fitted dose curve at least 0.9, where 1 is the maximum)
Method in brief: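 Tropical 5D wild-type zebrafish embryos, dechorionated with pronase at 4 hpf, were exposed singly from 6 hpf to 120 hpf statically at 28C in sealed, dark plates with 0.64% DMSO; pigmentation scored present/absent by brightfield microscopy, fitted against DMSO.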

Measured: outcome

COc1ccc(CO)cc1
not listed: [16] | [17] | [18] | [19] | [20]
inactive: all other assays above

O=C(CCl)c1ccccc1
inactive: [16] | [17] | [18] | [19] | [20]
